Results from the supplement of paper PMC3334620.
In all, about 33,000 sequences were measured (“E-score (-0.5 to 0.5)”: median about -0.0059, highest 2% from about 0.26 on). Only a selection was taken, and the highest values are over-represented in it overall.

These sequences were tested against T1, Cin5 (UniProt P40917) (assay: PBM E-score (8-mer binding enrichment) (E-score (-0.5 to 0.5)); higher = stronger / more preferred TF binding). Details: protein concentration: 100 nM; construct: GST-full length.
T1 sequence: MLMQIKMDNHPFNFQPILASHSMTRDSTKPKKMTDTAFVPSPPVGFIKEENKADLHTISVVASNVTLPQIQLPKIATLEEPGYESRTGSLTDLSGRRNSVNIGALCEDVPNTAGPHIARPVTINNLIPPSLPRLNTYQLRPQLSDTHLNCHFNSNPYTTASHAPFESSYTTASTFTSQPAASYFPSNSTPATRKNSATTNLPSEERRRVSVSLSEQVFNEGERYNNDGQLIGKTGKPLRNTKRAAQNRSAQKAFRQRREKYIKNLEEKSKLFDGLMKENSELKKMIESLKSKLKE
In short: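 Yeast transcription factors carrying a GST tag, as full-length proteins or DNA-binding domains, were produced by PURExpress in vitro transcription/translation. About 100-200 nM protein was applied to universal all-10-mer Agilent arrays, double-stranded by primer extension on fresh or once-stripped slides. Bound protein was detected with fluorescent anti-GST, and scans were normalised with masliner. The Universal PBM Analysis Suite gave each ungapped eight-base word, pooled with its reverse complement, an E-score, a modified Wilcoxon-Mann-Whitney statistic.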

Sequence | PBM E-score
CTCTTATC | 0.192
GGAACAAC | 0.0525
ATGACTTA | 0.149
AATGTTGA | -0.014
ATGGCAAT | 0.113
GTTATTCA | 0.143
CGATATGA | 0.0193
ACGCAATA | 0.209
TGAACAAA | 0.217
AATAGTAA | 0.27
CTTATTGA | 0.125
ATGTGAGC | -0.0106
GTGCATCA | 0.00241
GATATTCC | 0.0678
AATATCGG | 0.179
AGTCTCAG | -0.123
ATTACAGG | 0.244
GGTAATAC | 0.168
TATGTCGA | 0.0777
ACAACTTG | 0.0528
AAACATGT | 0.261
CTATTACC | -0.0809
TTACTAAA | 0.266
TCAATCAA | 0.173
TCTGGGCA | -0.124

Sequence | PBM E-score
AGATTCTC | 0.0336
AGCCCCAG | -0.0735
GATATATC | 0.1
AATTACGC | 0.073
ACGCTTAG | 0.0472
GTGTGATA | 0.2
GCCTAACC | -0.12
CCTGCGTA | -0.115
AAACTTGT | 0.0442
AAAATTAA | 0.105
ATTATTCG | 0.288
GAAATATA | 0.287
AAATAATG | 0.21
ATTATTAA | 0.316
AGCAGCGC | -0.0185
GTAACGCA | 0.0946
ACTATAAT | 0.27
GTGCCGTA | 0.0613
GGCTGCAA | -0.0216
TCACATAA | 0.31
AAACCATT | 0.045
TAATATAA | 0.355
CTGCTGAC | 0.26
CTATAAGA | 0.0762
GGTATTAC | 0.271

Sequence | PBM E-score
AGACTGCT | -0.00887
AATGATTA | 0.335
AACCGAAC | -0.0782
CGTTGGGC | -0.0408
ACGCACTA | 0.0242
AACAAATT | 0.274
CTTTGCGC | 0.123
TACCGGTA | 0.0137
CTGTCTAA | -0.0712
GGTCCTAA | -0.143
ATTACCAA | 0.27
GAATCGCA | -0.0879
ATGCGCAC | 0.0881
TACTTGCA | 0.141
GTGACGTA | 0.204
CATTATAC | 0.287
TTCCTAAA | -0.157
ATCCGACG | 0.0285
ATCAATTA | 0.317
CTAAGAAA | -0.0357
CTACGAGC | -0.108
AGGGTGTC | -0.136
TCCCTTAA | -0.186
CGCGAATC | 0.0184
ATTTGTTC | 0.307

Sequence | PBM E-score
ATTTTGTG | 0.139
AATGCGGG | 0.273
CCATTGAG | 0.00119
AGACATAT | 0.0819
GAATTATC | 0.145
AAAGCGTC | -0.113
CCGTAATA | 0.203
CCTGAAAA | -0.101
CCACCGTA | -0.049
GTCGCGAC | 0.317
AGACTTAA | -0.139
ATCCTTCC | -0.2
ATTTTACG | 0.271
CTTGAGCA | -0.216
GTTAATAA | 0.186
GACATAGC | 0.0934
GCAATCGA | 0.0191
CCGGGGCC | -0.242
ATGGAATC | 0.242
ATCTCTCA | 0.216
CGCCAGGA | -0.0898
GCTAAGCA | 0.0676
CTCAGCAA | 0.0669
GGTACGTA | -0.032
CCGCATGA | -0.136

Sequence | PBM E-score
ATGTCAGA | 0.114
AACTAGGT | 0.118
GTAGCTTA | 0.279
CATGTTGA | 0.293
CACGCGAA | -0.0826
GCGCAGAC | -0.178
ATGTACAA | 0.0216
AATGCTTA | 0.276
AGCAGCCC | -0.142
ATATTACC | 0.317
ACGTAACG | 0.214
CACGGAAA | 0.224
AAATGTAA | 0.14
AATACAAT | 0.154
CTTTATGC | -0.0141
AACTATAT | 0.294
AATATTGT | 0.28
GATTAATA | 0.348
AGGACCCG | -0.169
CACCTCTA | 0.0362
ACACACCG | -0.137
CGGCTTAA | 0.19
ACTCATCT | 0.156
AAACCTTG | 0.072
ACGGCAAT | 0.273

Sequence | PBM E-score
ATCTGAAT | 0.0915
AAGTTGTG | 0.265
CAACCCGG | -0.222
AACTCAAT | 0.165
ATCCGCGA | 0.015
CTTATAAA | 0.154
ATAAGACA | 0.105
ATAATAAG | 0.225
CATATTAC | 0.287
CAATACAA | 0.308
CTGACGTA | 0.278
ATTACATC | 0.31
CACATAAC | -0.00529
CATAATTC | 0.138
CTAAGCAA | 0.076
CTGCAGTC | -0.165
GAGCTCCA | -0.092
GAACAATA | 0.229
AACAAAAT | 0.269
TATCCCGA | 0.125
CGTTCAAA | -0.0884
CAAGTTAC | 0.104
GATCAACA | -0.0699
AAATAAAT | 0.246
CACCCGGC | -0.351

Sequence | PBM E-score
GAAATCAC | 0.149
ATCTGGCC | -0.108
AGCGCCCA | -0.243
TAATACTA | 0.372
CCAGTCCG | -0.296
CCGCTTAA | 0.103
ATAATTTA | 0.332
AGGATAGC | -0.064
GTGACTAA | 0.123
CATTTATC | 0.0882
TCTTAGAA | 0.0741
CAACCGCG | 0.269
ATAATTAC | 0.365
CCCACCCG | 0.293
GGGAGCCC | -0.419
CCAAAGCG | -0.0566
ACCGTTAT | -0.0275
GATATAAA | 0.0539
CTTTATAA | -0.0352
GATGTCAA | 0.0458
CTAACCAA | 0.0775
GGAGGATA | -0.0068
GAACATAA | 0.198
AACATTAG | -0.0325
